High-throughput results as filed in PubChem BioAssay.
KB-V1 cytotox = qHTS assay for MDR1-selective chemotherapeutics: Primary screen using the drug-selected MDR subline cells KB-V1 | KB-V1 MDR cells viability, CellTiter-Glo, 72 h | 400,000 compounds, 3.4% hits | Potency, µM (series often up to 46.1 µM), actives largely listed as cytotoxic; further: nearly all actives have a fitted effect of over 60% in size
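Readout: CellTiter-Glo luminescence, 10 min after addition. Cells: KB-V1 MDR subline, 72 h at 37 degrees C with compound. Analysis: corrected, normalized data fitted to concentration-effect curves.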
KB-3-1 cytotox = qHTS assay for MDR1-selective chemotherapeutics: Primary screen using the parental adenocarcinoma cell KB-3-1; Potency, µM (titrated, usually from 46.1 µM), most hits filed as cytotoxic; 400,000 compounds, 1.4% hits; KB-3-1 viability, CellTiter-Glo ATP luminescence, 72 h; further: nearly all actives have a fitted effect of over 60% in size
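Cytotoxicity measured as CellTiter-Glo luminescence after 72 h at 37 C. Compound titrations were pinned onto drug-naive KB-3-1 parental adenocarcinoma cells grown in DMEM with 10% FBS, and normalized data fitted to concentration-response curves.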
HT1080NT lethal = qHTS for induction of synthetic lethality in tumor cells producing 2HG: qHTS for the HT-1080-NT fibrosarcoma cell line; HT-1080-NT fibrosarcoma viability, CellTiter-Glo ATP luminescence, 48 h; Potency, µM (doses to about 46.1 µM), most hits filed as cytotoxic; 360,000 compounds, 1.6% hits; AID 686970, 2013;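 further: NT is the 2HG producing partner of a matched IDH1 knockdown line; nearly all actives have a fitted effect of over 55% in size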
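Viability of the 2HG-overproducing fibrosarcoma line after 48 hours of compound exposure at 37 degrees C was determined by luminescence with CellTiter-Glo, and concentration-effect curves were then fitted and categorized.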
HT1080 IDH1KD tx = qHTS for induction of synthetic lethality in tumor cells producing 2HG: qHTS for the HT-1080-IDH1KD cell line; HT-1080 IDH1 knockdown viability, ATP luminescence, 48 h; Potency, µM (highest dose often 46.1 µM), usual class: cytotoxic; 360,000 compounds, 2% hits; AID 686971, 2013
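% activity derives from luminescence (CellTiter-Glo), normalised to DMSO and no-cell wells. HT-1080-IDH1KD cells, 750/well, had 48 h compound exposure at 37 °C.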
Numbers stand for hits; . = inactive; ? = inconclusive; / = no result given. Rows were chosen to be rich in hits. Some 5.7% of all compounds tested hit in one or more screens of this group. The call rests on the fitted dose curve; in most records, active means well fitted curve in the direction sought with a large enough effect; inconclusive means small, poorly fitted or top-dose-only effect, or another doubt; inactive means no such curve, though single readings can be large; an effect the other way counts as inactive or inconclusive.

SMILES	KB-V1 cytotox	KB-3-1 cytotox	HT1080NT lethal	HT1080 IDH1KD tx
Cc1noc(C)c1CSc1ccc2ccccc2n1	21µM	.	.	.
COc1cccc(CNc2ccc(N3CCC(C)CC3)cc2)c1OC	21µM	21µM	.	?
COc1ccccc1NC(=S)N(Cc1ccco1)Cc1cc2cc(C)cc(C)c2[nH]c1=O	2.9µM	6.5µM	?	?
CC(=O)N1CCN(c2cccc(Nc3nn4c(=O)c5ccccc5nc4s3)c2)CC1	.	.	/	/
OC[C@@H]1CN(Cc2ccc(-c3ccccc3)cc2)C[C@H](n2cnc3c(NC4CCC4)ncnc32)O1	?	?	13µM	16µM
CC(O)Cn1c(=O)c2c(nc(Br)n2Cc2ccccc2)n(C)c1=O (stereo unspecified)	.	.	14µM	20µM
Cc1cccc2sc(NNC(=O)c3ccc(S(=O)(=O)N4CCCC(C)C4)cc3)nc12 (stereo unspecified)	.	5.2µM	?	21µM
COc1ccc(Oc2nc3c(c(=O)n(C)c(=O)n3C)n2Cc2ccc(Cl)cc2Cl)cc1	.	.	/	/
CCC(Sc1nc2c(c(=O)[nH]1)CCC2)C(=O)Nc1cccc(OC)c1 (stereo unspecified)	16.4µM	.	.	.
Cc1onc(-c2ccccc2Cl)c1C(=O)N1CCN(c2ccccc2)CC1	21µM	.	.	.
COC(=O)Cc1[nH]n(-c2nc3ccccc3s2)c(=O)c1C(C)=O	.	.	.	.
CCc1c(C)nc2ncnn2c1NCCc1ccccc1	?	.	.	.
CN(Cc1ccccc1)c1nc(N)c([N+](=O)[O-])c(NCc2ccccc2)n1	18.4µM	?	?	?
COCCNC(=O)c1cc(-c2cccs2)on1	20.6µM	20.6µM	.	.
Cc1cc(=O)[nH]c2c(C)c(N)ccc12	.	.	.	.
CCN(CC)C(=O)Cn1ncc2c([nH]c3ccccc32)c1=O	.	.	/	/
CCOc1ccccc1NC(=O)CCCc1nc2ccccc2c(=O)[nH]1	18µM	.	.	?
O=C(Nc1ccc2c(c1)OCCO2)c1ccc(Br)c(S(=O)(=O)N2CCOCC2)c1	?	.	.	.
O=C(NCCN1CCOCC1)NC1(C(F)(F)F)Oc2ccc(Cl)cc2O1 (stereo unspecified)	?	4.6µM	.	.
COc1cc2oc(=O)c(CC(=O)NCCc3ccccc3)c(C)c2cc1Cl	.	.	/	/
CCCCC[C@H](O)/C=C/[C@H]1CCC(=O)[C@@H]1CCCCCCC(=O)N1CCCCC1CO (stereo partly specified)	.	.	16µM	13µM
Cc1c(C(=O)NCc2ccccc2C(F)(F)F)sc(=O)n1Cc1ccc(S(=O)(=O)N(C)C)cc1	8.2µM	?	.	.
COc1ccc(-c2csc(NC(=O)c3ccccc3NS(=O)(=O)c3ccc(F)c(F)c3)n2)cc1	4.11µM	5.17µM	?	1.64µM
COc1ccc(C2C(C(=O)Nc3cc(OC)c(OC)c(OC)c3)c3ccccc3C(=O)N2C)cc1 (stereo unspecified)	?	?	1.46µM	1.46µM
Cc1ccc(C)c(C(=O)COc2ccccc2[N+](=O)[O-])c1	.	.	.	?
SMILES	KB-V1 cytotox	KB-3-1 cytotox	HT1080NT lethal	HT1080 IDH1KD tx
O=C(NC(c1ccccc1)c1c(O)ccc2ccccc12)c1ccccc1Cl (stereo unspecified)	21µM	?	18µM	11µM
COc1ccc(C2C(=O)N(CCc3ccccc3)CC(=O)N2C2CCCC2)cc1 (stereo unspecified)	3.7µM	.	.	.
O=c1oc2ccccc2n1CCCOc1ccccc1Cl	.	.	/	/
CCOc1ccc(C(=O)Nc2cccc(-c3nc4cc(Cl)cc(Cl)c4o3)c2)cc1	.	.	/	/
CCCCOc1cccc(-c2cc(C(=O)NNC(=S)NCC)c3ccccc3n2)c1	21µM	.	?	?
CCN(CC)c1cc(C)c2cc(NC(=O)c3ccc(F)cc3Cl)ccc2n1	.	?	/	/
COc1ccc(S(=O)(=O)N2CCN(Cc3nc4ccc(C)cc4o3)CC2)cc1	.	.	/	/
CCCCCc1cc(=O)oc2c(C(CCN(CC)CC)c3cc(OC)c(OC)c(OC)c3)c(OC)cc(OC)c12 (stereo unspecified)	.	?	?	18.4µM
CC(=O)N1CCc2cc(S(=O)(=O)NC(CC(C)C)C(=O)NCCc3ccccc3)ccc21 (stereo unspecified)	.	.	/	/
CCOC(=O)CSc1cccc2cccnc12	23µM	?	.	?
COc1cc2sc3ccc(-c4ccc(CN5CCOCC5)cc4)cc3c(=O)c2cc1OC	13µM	?	.	.
O=Cc1ccc(I)cc1	.	.	/	/
CCOc1ccc(CNC(=O)COc2cc(=O)n(C)c3ccccc23)cc1	.	.	/	/
COc1ccc(OC)c(Nc2nc(NCCCN(C)C)nc(N)c2[N+](=O)[O-])c1	.	.	.	16.4µM
Cc1cccc(NC(=O)c2cccc3c2C(=O)c2ccccc2-3)c1	6.5µM	.	.	.
C=CCN1C(=O)c2ccccc2Sc2ccc(C(=O)N3CCN(C)CC3)cc21	9.2µM	.	.	.
COc1cc(CNCCc2c[nH]c3ccccc23)ccc1OCc1ccccc1F	.	.	?	?
Cc1cc(C)c2c(n1)SCCN2C(=O)Nc1ccc(C(=O)Nc2ccc(C(C)C)cc2)cc1	.	.	/	/
CCOc1ccc(NC(=O)c2cc3sc(Cl)cc3n2CC)cc1	?	.	/	/
CCNC(=S)NN(c1ccccc1)c1ccccc1	.	.	.	.
CC(C)(C)C(=O)Nc1ccc(Sc2ccc([N+](=O)[O-])cc2)cc1	21µM	.	.	.
Cn1ccc2cc(S(=O)(=O)N3CCCC(C(=O)NCc4ccc(F)cc4)C3)ccc21 (stereo unspecified)	.	.	/	/
COC(=O)c1cc(NC(=O)CN(c2cccc(OC)c2)S(=O)(=O)c2ccccc2)ccc1Cl	1.46µM	16.4µM	.	.
CCOc1cc(S(=O)(=O)NCCc2ccc(OC)c(OC)c2)c(OCC)cc1-n1cnnn1	.	.	.	.
Cc1occc1-c1nnc(SC(C)C(=O)Nc2ccccc2F)o1 (stereo unspecified)	10.3µM	?	?	?
Cc1cccc(-c2nc(CN3CCCC(C(=O)NC4CCC(C)CC4)C3)c(C)o2)c1 (stereo unspecified)	20.6µM	.	.	.
